From PubChem BioAssay (Tox21)
Where “and” joins values, the source holds several entries; their conditions need not be identical. Equal entries are not always repeated. Inconclusive results are not listed. Some compounds were tested as several samples or in several runs, with calls that do not always agree. Calls of active or inactive are those of the source. Unless noted, the call rests on the fitted dose curve; in most records, active means well fitted cell-killing curve with a large enough effect in the repeat runs; inconclusive means weak or mixed curves, or effect the other way; inactive means no such curve, though single readings can be large or run the other way.

Test: qHTS assay to identify small molecule agonists of the endoplasmic reticulum stress response signaling pathway - cell viability counter screen (AID 1159517; calls by dose curve;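 on activity change, negative = cytotoxicity: HeLa cells carrying an ER stress response element beta-lactamase reporter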)
Settings: ESRE-bla HeLa viability, CellTiter-Glo luminescence, 5 h; series mostly up to 61 µM; activity change, negative = cytotoxicity: at the top concentration
In short: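 Steps: seed 1,500 ESRE-bla HeLa cells per well; incubate overnight at 37 C, 5% CO2; add compounds in DMSO for 5 hr; run FRET substrate 2 hr RT; add CellTiter-Glo, wait 30 min, read luminescence.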
Further: nearly all actives have a fitted effect of over 50% in size.
On the % scale 0 is the no-effect control and ±100 the full control effect; potency means the concentration at half of the fitted maximal effect.

| Compound | Potency | activity change, negative = cytotoxicity |
| --- | --- | --- |
| C=C(C)C(=O)O | inactive |  |
| CC(C)(C)c1ccccc1 |  | -0.0756% (inactive) |
| [Cl][In]([Cl])[Cl] |  | 9.11% (inactive) |
| Cc1occc(=O)c1OC(=O)C(C)C |  | 2.22% (inactive) |
| NC(N)=Nc1nc(CSCC/C(N)=N/S(N)(=O)=O)cs1 | inactive |  |
| CCCCCCCCCCCCCCCCCl |  | -0.58% [at 28.5 µM] (inactive) |
| COC(c1ccccc1)(c1ccccc1)[C@H](Oc1nc(C)cc(C)n1)C(=O)O |  | 0.494% (inactive) |
| CCCCC/C=C/CC1CC(=O)OC1=O (stereo unspecified) |  | -13.3% (inactive) |
| O=C(O)c1cc(Cl)cc(Cl)c1 |  | 13.3% (inactive) |
| CCn1cc(C(=O)O)c(=O)c2cc(F)c(N3CCNC(C)C3)c(F)c21 (stereo unspecified) |  | 17.8% (inactive) |
| O=C(O)c1cn(-c2ccc(F)cc2)c2cc(N3CCNCC3)c(F)cc2c1=O |  | -2.33% [at 28.5 µM] (inactive) |
| CC(=O)CC(=O)Nc1ccc2[nH]c(=O)[nH]c2c1 |  | 24.9% (inactive) |
| OCC(CO)N[C@H]1C[C@](O)(CO)[C@@H](O)[C@H](O)[C@H]1O |  | 5.75% (inactive) |
| C#CC(C)(CC)OC(=O)c1ccccc1C(=O)O (stereo unspecified) |  | 11.2% (inactive) |
| c1cnc2cc3c(cc2n1)C1CNCC3C1 |  | 0.577% (inactive) |
| NCCO |  | -9.09% (inactive) |
| CC(=O)Nc1ccc(C(=O)CCl)cc1 | inactive and 27.5 µM (active) |  |
| c1ccc2c(c1)CCCC2C1=NCCN1 (stereo unspecified) |  | 18.5% (inactive) |
| CC(C)CCOC(=O)c1ccc(N(C)C)cc1 |  | -0.662% (inactive) |

Test: qHTS assay to identify small molecule antagonists of the retinoid-related orphan receptor gamma (ROR-gamma) signaling pathway - cell viability counter screen (AID 1159520)
Settings: Tet-on RORgamma CHO cells viability, ATP luminescence, 16 h; series mostly up to 92.4 µM; activity, negative = cytotoxicity: at the top concentration
In short: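 Tet-on ROR gamma CHO cells were given compounds for 2 hr, then doxycycline hyclate at 1 uM final, and incubated 16 hr at 37 C. Viability was measured as ATP content by CellTiter-Glo luminescence.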

| Compound | Potency | activity, negative = cytotoxicity |
| --- | --- | --- |
| Cc1ccnc2c1NC(=O)c1cccnc1N2C1CC1 | inactive |  |
| CC(C(O)c1ccc(O)cc1)N1CCC(Cc2ccccc2)CC1 (stereo unspecified) |  | 1.52% [at 42.5 µM] (inactive) |
| NCCCCCC(=O)O |  | 8.11% [at 42.5 µM] (inactive) |
| NC12CC3CC(CC(C3)C1)C2 |  | 4.63% [at 42.5 µM] (inactive) |
| CC(=O)OCCOCCOCCOC(C)=O | inactive |  |
| CC[C@@H](N)CO |  | 2.16% (inactive) |
| CCC(CO)(CO)COCC(CC)(CO)CO |  | -2.82% (inactive) |
| COc1ccc(Cc2cnc(N)nc2N)cc1OC |  | 4.43% [at 42.5 µM] (inactive) |
| O=C(OCc1ccccc1)c1ccc(O)cc1 | inactive |  |
| CCCC(=O)c1ccccc1 |  | 1.67% (inactive) |
| COc1nc(C)nc(Cl)c1NC1=NCCN1 |  | 1.28% [at 42.5 µM] (inactive) |
| CCCCN(CCO)CCCC |  | -5.41% (inactive) |
| COc1ccc(COC(C)=O)cc1 | inactive |  |
| CC(=O)CC(C)=O |  | -1.35% (inactive) |
| CCN1CCCC1CNC(=O)c1cc(S(=O)(=O)CC)c(N)cc1OC (stereo unspecified) |  | -0.533% [at 42.5 µM] (inactive) |
| C1COC(NC(C2CC2)C2CC2)=N1 |  | 3.53% [at 42.5 µM] (inactive) |
| NC(N)=NC(=O)Cc1c(Cl)cccc1Cl |  | 1.76% [at 42.5 µM] (inactive) |
| CCC(=O)/C=C/C1C(C)=CCCC1(C)C (stereo unspecified) | inactive |  |
| C=C(C)C(=O)O | inactive |  |

| Compound | Potency | activity, negative = cytotoxicity |
| --- | --- | --- |
| CC(C)(C)c1ccccc1 |  | 0.556% (inactive) |
| [Cl][In]([Cl])[Cl] | inactive |  |
| Cc1occc(=O)c1OC(=O)C(C)C |  | 7.37% (inactive) |
| NC(N)=Nc1nc(CSCC/C(N)=N/S(N)(=O)=O)cs1 | inactive |  |
| CCCCCCCCCCCCCCCCCl |  | 5.98% [at 19 µM] (inactive) |
| COC(c1ccccc1)(c1ccccc1)[C@H](Oc1nc(C)cc(C)n1)C(=O)O |  | -0.453% [at 42.5 µM] (inactive) |
| CCCCC/C=C/CC1CC(=O)OC1=O (stereo unspecified) |  | 2% (inactive) |
| O=C(O)c1cc(Cl)cc(Cl)c1 |  | 0.0293% (inactive) |
| CCn1cc(C(=O)O)c(=O)c2cc(F)c(N3CCNC(C)C3)c(F)c21 (stereo unspecified) |  | 1.72% [at 42.5 µM] (inactive) |
| O=C(O)c1cn(-c2ccc(F)cc2)c2cc(N3CCNCC3)c(F)cc2c1=O | inactive |  |
| CC(=O)CC(=O)Nc1ccc2[nH]c(=O)[nH]c2c1 |  | -1.06% (inactive) |
| OCC(CO)N[C@H]1C[C@](O)(CO)[C@@H](O)[C@H](O)[C@H]1O |  | 4.72% [at 42.5 µM] (inactive) |
| C#CC(C)(CC)OC(=O)c1ccccc1C(=O)O (stereo unspecified) |  | 5.09% [at 42.5 µM] (inactive) |
| c1cnc2cc3c(cc2n1)C1CNCC3C1 |  | 0.0248% [at 42.5 µM] (inactive) |
| NCCO | inactive |  |
| CC(=O)Nc1ccc(C(=O)CCl)cc1 | inactive and 13.7 µM (active) |  |
| c1ccc2c(c1)CCCC2C1=NCCN1 (stereo unspecified) |  | 0.878% [at 42.5 µM] (inactive) |
| CC(C)CCOC(=O)c1ccc(N(C)C)cc1 |  | 2.7% [at 42.5 µM] (inactive) |
